An excerpt weighted towards active compounds, which were near 3.1% of everything screened.
Anthrax LF inh2: Bacillus anthracis LF protease inhibitors, primary screen, biochemical, multiplex microsphere, MLPCN library; multiplex microsphere protease cleavage assay; inhibition, % at 10 µM; 360,000 tested, 0.12% active; further: plate controls were buffer without enzyme for full effect and enzyme alone for no effect
BoNT A protease: BoNT/A light chain protease inhibitors, primary screen, biochemical, flow cytometry, MLPCN library; Botulinum neurotoxin type A light chain protease (Clostridium botulinum A str. ATCC 3502); multiplex microsphere protease substrate cleavage; inhibition, % at 10 µM; 360,000 tested, 0.17% active; further: plate controls were buffer without enzyme for full effect and enzyme alone for no effect
BoNT-F LC inh: BoNT/F light chain protease inhibitors, primary screen, biochemical, flow cytometry, MLPCN library. Botulinum neurotoxin type F light chain protease (Clostridium botulinum). Multiplex microsphere protease cleavage assay. inhibition, % at 10 µM. 360,000 tested, 0.22% active; in the data active means inhibition above about 35%, passing the limit was not always enough; inconclusive means no clear call, values can overlap the other calls; further: plate controls were buffer without enzyme for full effect and enzyme alone for no effect
Autofluor counter: flagged as autofluorescent in microsphere protease counterscreen. 360,000 tested, 3.1% active. compound autofluorescence counterscreen, microsphere flow cytometry; stronger effect = higher value. fluorescence intensity (no concentration beside the values); in the data active means fluorescence intensity above about 16000; inconclusive means no clear call, values can overlap the other calls
SSB-PriA inh: inhibitors of Klebsiella pneumoniae PriA binding to SSB C-terminal tail, primary screen, biochemical, AlphaScreen; PriA–SSB C-terminal tail interaction (Klebsiella pneumoniae); AlphaScreen SSBct-PriA binding, biotinylated peptide; inhibition, % at 33 µM; 430,000 tested, 0.6% active; AID 1272365, 2023; in the data active means inhibition mostly above about 37%, no sharp cut-off; inactive means mostly below about 20%;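 further: plate controls were negative control peptide for no effect and reference peptide for full effect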
* marks the source's active call; other numbers are inactive results; ? = inconclusive; . = no result given; ! = not confirmed by another sample. Unless noted, no stated cut-off is given here; in the data, active means inhibition above about 30%; inconclusive means no clear call, values can overlap the other calls; inactive means below that.

SMILES | Anthrax LF inh2 | BoNT A protease | BoNT-F LC inh | Autofluor counter | SSB-PriA inh
O=C(NCc1cc(-c2ccc(F)cc2F)on1)C1CC(=O)N(c2ccccc2)C1 (configuration not stated) | . | . | . | . | 0
FC(F)(F)c1cc(C(F)(F)F)c2ccc(N3CCN(c4ccc(Cl)cc4)CC3)nc2n1 | -2 | 3 | 4 | 21584* | -21
Cn1c(=O)c2cc(S(=O)(=O)NC(Cc3ccccc3)C(=O)NCc3ccco3)ccc2n(C)c1=O (configuration not stated) | 6 | 0 | -5 | 5559 | -13
Cc1ccc(NC(=O)Cn2nc(C3CCN(S(C)(=O)=O)CC3)n(C)c2=O)cc1Cl | . | . | . | . | -8
CCOC(=O)N1CCN(Cc2nc(-c3cccc(C)c3)no2)CC1 | 0 | 2 | 2 | 22782* | -16
COc1ccc(C(=O)Nc2cccc(-c3cn4c(C)csc4n3)c2)cc1 | . | . | . | . | 24
CCSc1nnc(NC(=O)/C=C/c2ccco2)s1 | -1 | 0 | -2 | 4651 | -15
Cc1ccc(NC(=O)CN2CCCCCC2)c(Br)c1 | -2 | -3 | -4 | 24257* | -14
CC(/C=C/c1ccc(N(C)C)cc1)=NN=C1NC(=O)CC(C(=O)Nc2ccc(Cl)cc2)S1 (configuration not stated) | . | . | . | . | 42
COc1cccc(N=c2oc3ccccc3cc2-c2nc3ccccc3[nH]2)c1 | 1 | 1 | 54* | ? | -2
Cc1ccc(OCc2ccc(-c3nc(C#N)c(NCCCn4ccnc4)o3)o2)cc1 | . | . | . | . | 60*!
O=C(CSc1nc2ccccc2c(=O)n1Cc1ccc(C(=O)NC2CC2)cc1)NCc1ccco1 | 1 | 3 | 3 | 19257* | -17
CCN1C(=O)/C(=C2/C=CC=CN2C)SC1=S | -2 | -3 | -9 | 23187* | 4
Cc1cc(C)c2cc(C#N)c(NCCCNC(=O)CCC(=O)O)nc2c1 | -2 | ? | 2 | 21922* | -10
Cc1ccc(S(=O)(=O)C(=CNc2ccccc2)S(=O)(=O)c2ccc(C)cc2)cc1 | . | . | . | . | -9
Cc1cccc(-c2nc(CS(=O)CC(=O)NCCCSC3CCCCC3)c(C)o2)c1 (configuration not stated) | -3 | ? | -2 | 20646* | -21
COc1ccc(C(C(=O)NC2CCCC2)N(C(=O)c2snc(-c3ccc(F)cc3)c2N)c2ccc(OC)cc2)cc1 (configuration not stated) | 0 | -1 | 0 | 21490* | 2
O=C(Cn1nc(Cl)nc1Cl)c1cc2ccccc2oc1=O | -2 | 1 | 2 | 16246* | -16
Cc1cc(C)cc(NC(=O)CSc2nnc(-c3ccncc3)o2)c1 | 2 | 3 | 3 | 5448 | 6
COc1ccc(OC)c2c(C)cc(N3CCCN(C)CC3)nc12 | -1 | -5 | -7 | 21960* | 44*
COC(=O)[C@H](Cc1ccccc1)NC(=O)NCCc1ccc(F)cc1 | . | . | . | . | -12
Cc1cc(C)n(CCc2nc(-c3ccco3)cs2)n1 | 1 | 3 | 5 | 19796* | -14
Cc1ccc(Cl)c2sc(N(CCCN(C)C)C(=O)c3ccno3)nc12 | . | . | . | . | 2
CC12CCC(C(=O)NNc3ccccc3)(OC1=O)C2(C)C (configuration not stated) | 1 | -1 | -9 | 5061 | -5
CCCOc1ccc(C(=O)Nc2ccc(C)cc2[N+](=O)[O-])cc1 | -4 | -1 | -10 | 9166 | -3
SMILES | Anthrax LF inh2 | BoNT A protease | BoNT-F LC inh | Autofluor counter | SSB-PriA inh
CC(NC(=O)c1ccco1)c1cccc2ccccc12 (configuration not stated) | 0 | 1 | 2 | 22307* | 9
CC1CC(C)CN(S(=O)(=O)N2CCCC(C(=O)NCCCN3CCCCC3C)C2)C1 (configuration not stated) | 1 | 0 | 4 | 5870 | -12
CCOC(=O)c1sc(=S)n(-c2cc(OC)ccc2OC)c1N | 0 | 0 | -8 | 2436 | 6
CCc1cc(C(=O)COc2ccccc2F)c(O)cc1O | -6 | ? | 2 | 18558* | -8
COc1cccc([C@H](CNS(=O)(=O)c2ccccc2Br)OC)c1 | . | . | . | . | -3
CCOc1cccc(NC(=O)C(Cc2cccs2)c2nn[nH]n2)c1 (configuration not stated) | 2 | 6 | 8 | 20016* | -10
O=C(CSc1ccc(NC(=O)C2CC2)nn1)NCc1ccccc1Cl | . | . | . | . | -10
CCN(CC)S(=O)(=O)c1ccc(OC)c(NC(=O)/C=C/c2ccco2)c1 | -4 | 4 | 35* | 5086 | -7
O=S1(=O)N=C(Oc2ccccc2)c2ccccc21 | 0 | 1 | 0 | 23213* | -8

Assay outcomes deposited in PubChem BioAssay by several laboratories.
